PubChem BioAssay (Tox21)
Records with an inconclusive call do not appear. Unmarked numbers belong to inactive results. The source made the active and inactive calls. Unless noted, calls follow the shape of the full dose curve.

Tested on: not listed separately
Test: qHTS assay to identify small molecule agonists of the estrogen receptor alpha (ER-alpha) signaling pathway in the presence of an antagonist - cell viability counter screen (AID 1259386; active = well fitted cell-killing curve with a large enough effect in the repeat runs;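 also: cells exposed to compounds for 22 h at 37 °C before the viability read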; also: potency is read from the fitted curve at half-maximal effect)
Details: VM7Luc4E2 viability, CellTiter-Fluor fluorescence, 22 h; series mostly up to 92.4 µM; activity change, negative = cytotoxicity: at the top concentration
How it was run: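 Cytotoxicity was measured in parallel with the ERE-luciferase agonist screen, in the same wells. The cells were VM7Luc4E2, which endogenously express ER-alpha, and treatment was with compounds plus 10.0nM ICI-182,780 for 22hr.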
% is scaled to controls: 0 for no effect and ±100 for the full control effect.
Also: nearly all actives have a fitted effect of over 30% in size.

SMILES | Potency | activity change, negative = cytotoxicity
CCN(CC)CCNc1ccc(CO)c2sc3ccccc3c(=O)c12 | 10.6 µM (active) | –
CN(C)CCCN1c2ccccc2Sc2ccc(C(F)(F)F)cc21 | – | -6.76% [at 42.5 µM]
CC(=O)Nc1ccc(O)cc1 | inactive | –
CCCCCCCCCCCCCCNCCO | – | -3.65% [at 42.5 µM]
C[C@]12CC[C@H]3C(=CCc4cc(O)ccc43)[C@@H]1CCC2=O | – | -10.8%
O=Nc1ccc(NO)cc1 | – | -16.3%

Target: Progesterone receptor (Homo sapiens) (UniProt P06401)
Sequence (P06401 whole entry, looked up): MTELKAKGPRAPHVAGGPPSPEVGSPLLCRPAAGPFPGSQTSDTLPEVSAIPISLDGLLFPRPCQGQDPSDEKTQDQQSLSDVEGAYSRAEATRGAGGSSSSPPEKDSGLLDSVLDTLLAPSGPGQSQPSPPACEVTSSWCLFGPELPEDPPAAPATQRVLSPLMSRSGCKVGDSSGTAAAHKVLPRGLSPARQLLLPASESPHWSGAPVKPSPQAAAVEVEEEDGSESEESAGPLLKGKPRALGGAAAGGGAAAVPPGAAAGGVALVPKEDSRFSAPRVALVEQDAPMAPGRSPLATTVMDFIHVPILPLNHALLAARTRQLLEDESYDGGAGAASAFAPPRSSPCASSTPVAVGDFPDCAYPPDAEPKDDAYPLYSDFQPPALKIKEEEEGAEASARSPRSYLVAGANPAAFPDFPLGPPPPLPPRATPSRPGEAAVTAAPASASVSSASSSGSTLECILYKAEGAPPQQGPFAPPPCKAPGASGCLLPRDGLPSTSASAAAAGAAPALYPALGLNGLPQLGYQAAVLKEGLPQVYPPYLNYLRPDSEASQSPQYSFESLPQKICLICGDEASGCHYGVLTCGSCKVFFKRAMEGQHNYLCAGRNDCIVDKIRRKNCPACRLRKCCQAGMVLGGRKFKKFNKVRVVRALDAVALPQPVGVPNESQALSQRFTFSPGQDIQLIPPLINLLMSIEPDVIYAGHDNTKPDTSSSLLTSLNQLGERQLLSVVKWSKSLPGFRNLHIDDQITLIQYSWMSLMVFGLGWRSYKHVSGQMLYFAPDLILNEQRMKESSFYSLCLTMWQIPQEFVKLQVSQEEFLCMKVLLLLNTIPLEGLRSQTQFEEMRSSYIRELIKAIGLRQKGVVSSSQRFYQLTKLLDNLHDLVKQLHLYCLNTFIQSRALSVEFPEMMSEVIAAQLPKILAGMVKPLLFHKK
Test: qHTS assay to identify small molecule agonists of the progesterone receptor (PR) signaling pathway (AID 1346784)
Details: PR-UAS-bla HEK293T, beta-lactamase FRET ratio, 16 h; series mostly up to 92.4 µM; activation: at the top concentration
How it was run: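 Compounds were tested for PR agonism in HEK 293T cells bearing a beta-lactamase gene under UAS control. Treatment lasted 16 hr at 37C; signal came from fluorescence of a FRET substrate.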

SMILES | activation | outcome
O=C1OC(OC(=O)c2cccnc2Nc2cccc(C(F)(F)F)c2)c2ccccc21 (stereo not drawn) | 5.27% [at 42.5 µM] | –
CN1[C@@H]2CC[C@H]1CC(OC(=O)C(CO)c1ccccc1)C2 (stereo partly drawn) | – | inactive
Nc1ccc2cc3ccc(N)cc3nc2c1 | -11.2% [at 42.5 µM] | –
CCCCCCCCCCCC(=O)N(CC)CC | 4.79% | –
O=C(c1ccccc1)c1cc(Cl)ccc1O | 1.1% | –
C[C@@]12C(=O)OC(=O)[C@]1(C)C1CCC2O1 | 7.13% [at 42.5 µM] | –
COc1ccc2sc(C(=O)Nc3nnn[nH]3)c(OC(C)C)c2c1 | -9.74% | –
CCCCCCCC/C=C\CCCCCCCC(=O)NCc1ccc(O)c(OC)c1 | 3.7% [at 42.5 µM] | –
CC(C)c1cccc(C(C)C)c1N1C(=O)c2ccc(O)cc2C1=O | -12.7% | –
CCO[Si](CCCSSSSCCC[Si](OCC)(OCC)OCC)(OCC)OCC | 0.496% | –
CC(CN(C)C)CN1c2ccccc2CCc2ccccc21 (stereo not drawn) | -5.96% [at 42.5 µM] | –
CC(=O)Oc1ccc(C2(c3ccc(OC(C)=O)cc3)C(=O)Nc3ccccc32)cc1 | 0.602% [at 42.5 µM] | –
CCCCN(CCCC)CCC(O)c1cc2c(Cl)cc(Cl)cc2c2cc(C(F)(F)F)ccc12 (stereo not drawn) | 0.993% [at 42.5 µM] | –
CN(C)CCCN1c2ccccc2Sc2ccc(C(F)(F)F)cc21 | -1.42% [at 42.5 µM] | –
CCCCCCCCCCCCCCNCCO | -4.03% [at 42.5 µM] | –
C[C@]12CC[C@H]3C(=CCc4cc(O)ccc43)[C@@H]1CCC2=O | -27.2% | –
O=Nc1ccc(NO)cc1 | -13.4% | –
